Compound activity: PubChem, The Scripps Research Institute Molecular Screening Center
Sampled rows, rich in hits. Any-hit rate of the full collection: about 3.5%.
FBW7 act: human FBW7 E3 ligase activation, primary screen; normalized activity (activation), % at 26.1 µM; AlphaScreen FBW7–phospho-cyclin E peptide binding, activator screen; actives 0.13% (n = 650,000); AID 1259310; Q969H0; in the data active means normalized activity above about 1.9%;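 further: purified mutant Fbw7 with reduced substrate affinity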
Target sequence (Q969H0 whole entry, looked up): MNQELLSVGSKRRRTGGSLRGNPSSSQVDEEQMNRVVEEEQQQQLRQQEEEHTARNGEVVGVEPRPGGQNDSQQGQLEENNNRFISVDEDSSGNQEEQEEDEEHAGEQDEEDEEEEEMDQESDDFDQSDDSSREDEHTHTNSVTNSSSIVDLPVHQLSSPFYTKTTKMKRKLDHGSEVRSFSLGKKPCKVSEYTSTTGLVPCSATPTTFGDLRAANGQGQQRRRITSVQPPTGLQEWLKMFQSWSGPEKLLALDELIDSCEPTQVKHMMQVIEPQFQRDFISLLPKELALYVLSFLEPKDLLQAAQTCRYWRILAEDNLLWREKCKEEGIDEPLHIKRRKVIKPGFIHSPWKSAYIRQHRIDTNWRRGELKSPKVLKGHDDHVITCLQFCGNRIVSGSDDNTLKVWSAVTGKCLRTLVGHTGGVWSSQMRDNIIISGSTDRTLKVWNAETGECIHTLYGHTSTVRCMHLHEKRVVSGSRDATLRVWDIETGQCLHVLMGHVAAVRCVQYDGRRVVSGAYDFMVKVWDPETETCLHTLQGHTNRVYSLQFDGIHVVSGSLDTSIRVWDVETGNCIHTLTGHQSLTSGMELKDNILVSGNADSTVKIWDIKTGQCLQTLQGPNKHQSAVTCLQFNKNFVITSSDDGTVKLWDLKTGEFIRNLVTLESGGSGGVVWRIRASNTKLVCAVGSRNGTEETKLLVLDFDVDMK
MITF primary: human MITF inhibition, primary screen. actives 0.91% (n = 650,000). inhibition, % at 2.6 µM. AlphaScreen MITF homodimerization, bead proximity signal. O75030; in the data active means inhibition above about 50%;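 further: 0% = vehicle wells with protein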
TEAD-YAP block: TEAD-YAP interaction inhibition; HEK-TIYL cells, TEAD-Gal4/YAP UAS-luciferase luminescence; inhibition, % at 9.12 µM; actives 1.4% (n = 640,000); AID 1259422; in the data active means inhibition above about 32%;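 further: 0% = median of test compound wells and 100% = reference inhibitor wells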
GPR151 activ: activates the human receptor GPR151. activation, % at 11.2 µM. PathHunter beta-arrestin GPR151 cells, luminescence. actives 1% (n = 650,000). Q8TDV0. AID 1508602; in the data active means activation above about 4.9%;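 further: 0% = median of compound wells and 100% = cells with positive control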
GPR151 confirm: confirmation of human GPR151 activators. GPR151 PathHunter beta-arrestin cells, luminescence, 90 min; % of EA-reagent control over plate median. 6,700 tested, under 10 active. shares compounds with GPR151 activ. activation, % at 11.2 µM. AID 1508609;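 active means mean percent activation across replicates above the confirmation screen cutoff of 4.91%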
GPR119 counter: GPR119 activation, counter-screen for GPR151 activators; shares compounds with GPR151 activ; GPR119 PathHunter beta-arrestin cells, luminescence, 90 min; 0 = compound-well median, 100 = enzyme-acceptor control; activation, % at 11.2 µM; actives 0.3% (n = 6,700); AID 1508611;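 active means mean percent activation in the counterscreen above 29.09%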;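 further: counterscreen on off-target GPR119 to flag nonselective hits from the GPR151 activator screen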
The depositor's hits bear a star; · = no result shown.

SMILES | FBW7 act | MITF primary | TEAD-YAP block | GPR151 activ | GPR151 confirm | GPR119 counter
COc1cccc(OC)c1CN1CCc2nnc(CCNC(=O)c3ccoc3)n2CC1 | 0 | -15 | 3 | -1 | · | ·
COc1ccc(-c2cnc(NCCc3c[nH]c4ccccc34)nc2)cc1 | 0 | 0 | -11 | 5.2* | 0 | -8
O=C(N/N=C/C1CC2CCC1C2)c1ccc([N+](=O)[O-])cc1 (stereo not given) | 0 | 14 | 10 | -1 | · | ·
CC(C)c1ccc(Cn2ccc3c4c(N)nc(NC5CC5)nc4ccc32)cc1 | 0 | -4 | · | 6.5* | 6.5* | 106*
CCOc1ccc2cc(S(=O)(=O)NCc3ccccc3)ccc2c1 | 0 | 7 | 8 | 5.2* | 0 | 6
CCOC(=O)N1CCN(c2ccc(F)cc2[N+](=O)[O-])CC1 | 0 | 4 | 6 | 0 | · | ·
CC(=O)COc1ccc2c(oc(=O)c3ccccc32)c1C | 0 | -8 | -75 | 7.0* | 0 | 13
CC(C)c1ccc(/C=N/Nc2nncc(=O)[nH]2)cc1 | -1 | 17 | -44 | 5.6* | 0 | -12
O=C1CCCN1CCCNc1nc(-c2csc3ccccc23)nc2c1ncn2-c1ccccc1 | 0 | 0 | 11 | 5.8* | 0 | -5
CC(C)N(CCNc1nc(-c2ccc(N3CCOCC3)nc2)nc2c1ncn2C(C)C)C(C)C | 0 | -14 | 19 | 3 | · | ·
CCN1CCN(C(CC(C)C)c2nnnn2Cc2ccc3c(c2)OCO3)CC1 (stereo not given) | 0 | 3 | -3 | 5.3* | 1 | 6
CC(C)(C)NC(=O)c1sc2ccccc2c1Cl | 0 | 5 | -26 | 0 | · | ·
CCOc1ccccc1N1CCN(Cc2cccc(OC)c2OC)CC1 | 0 | 23 | 8 | 1 | · | ·
CC(C)N1CCN(Cc2ccc(OC3CCCC3)cc2)CC1CCO (stereo not given) | 0 | 10 | 13 | 17* | -1 | 2
Cc1ccc(NC(=S)NNC(=O)CC(=O)NNC(=S)Nc2ccc(C)cc2)cc1 | -1 | 35 | 1 | 2 | · | ·
CC(=O)/C=C1\N(C)c2ccccc2C1(C)C | 0 | 10 | -10 | 1 | · | ·
COc1ccc(CNC(=O)CCSC)cc1OC | 0 | -5 | 2 | -1 | · | ·
O=C(NCCCN1CCN(c2ccc(Cl)cc2)CC1)Nc1ccccc1 | 0 | 4 | -7 | 6.6* | 0 | 8
CCc1cc(-c2nc(N)ncc2-c2ccc(Br)cc2)c(O)cc1OC | 0 | 1 | -3 | 0 | · | ·
COc1ccc(CC2(CO)CCN(S(=O)(=O)c3cc(C)cs3)CC2)cc1 | 0 | -14 | 3 | 0 | · | ·
O=C(Nc1ccccc1)N1CCC(CO)(CCc2ccccc2)CC1 | 0 | 6 | -3 | 9.9* | 0 | 2
CSc1ccc(/C=C(\C#N)c2ccccn2)cc1 | 0 | 10 | -7 | -3 | · | ·
Cc1ccc(NC(=O)NCC2CCCN2S(=O)(=O)c2ccc(C)cc2)cc1 (stereo not given) | 0 | 0 | -35 | 5.8* | -1 | -18
O=C(O)CN1C(=O)/C(=C/c2ccc(I)o2)SC1=S | 0 | 55* | -2 | 6.7* | 0 | 0
O=C(Nc1cc(C(F)(F)F)ccc1N1CCOCC1)c1cc([N+](=O)[O-])ccc1Cl | 0 | 8 | 81* | 5.6* | 0 | -7
SMILES | FBW7 act | MITF primary | TEAD-YAP block | GPR151 activ | GPR151 confirm | GPR119 counter
COc1ccc(C(=O)NNC(=O)c2ccccc2F)cc1 | 0 | -6 | -21 | -1 | · | ·
CCOC(=O)c1cccc(NC(=O)COc2ccc(C(C)C)c(C)c2)c1 | 1 | 10 | -11 | 5.0* | 0 | 4
COc1cc(C2C(C#N)=C(N)Oc3n[nH]c(-c4cccc([N+](=O)[O-])c4)c32)cc(OC)c1O (stereo not given) | 0 | 1 | 10 | 6.0* | -1 | 8
CCn1c(=O)n(CC(=O)Nc2nc3ccccc3s2)c(=O)c2ccccc21 | 0 | 21 | 16 | 2 | · | ·
O=C(CCc1nnc(CCc2c[nH]c3ccccc23)o1)N1CCCCCCC1 | 0 | 0 | -4 | 6.6* | 0 | 0
COc1ccccc1N1CCN(c2ncc(C(=O)Nc3ccccc3F)c3ccccc23)CC1 | 0 | -11 | -5 | -2 | · | ·
Cc1cccc(CN2CCN(C(=O)c3cccc(Cl)c3)CC2)c1 | 0 | 42 | 9 | 1 | · | ·
Cc1ccc(COc2ccc3c4c(c(=O)oc3c2)CCCC4)cc1 | 0 | 10 | -19 | -1 | · | ·
O=C(COc1ccc([N+](=O)[O-])cc1)Nc1cc(C(F)(F)F)ccc1N1CCOCC1 | 0 | -14 | -12 | 1 | · | ·
O=C(CCCn1nc(-c2ccccc2)c2ccccc21)NCc1ccccn1 | 0 | 7 | 3 | 7.6* | 0 | -7
COc1cccc(C(c2nnnn2C(C)C)N2CCN(c3ccccc3)CC2)c1OC (stereo not given) | 0 | 3 | 0 | 5.4* | 1 | 2
O=S(=O)(c1ccc(S(=O)(=O)n2cnc3ccccc32)cc1)N1CCCC1 | 0 | 3 | 4 | 6.0* | 1 | 1
CCOc1ccc(/C=C(/C#N)c2ccc3c(c2)OCO3)cc1 | 0 | 0 | 15 | -1 | · | ·
COc1ccc(-c2nc3c[n+](CC(N)=O)ccn3c2Nc2ccccc2C)cc1 | 0 | 13 | -7 | 6.7* | 0 | 3
CCc1cccc(C)c1NC(=O)C1CCCN1S(=O)(=O)c1cccc2nsnc12 (stereo not given) | 0 | 6 | 8 | 0 | · | ·
COC(=O)c1ccc(Cn2cnc3c(nnn3-c3cc(C)cc(C)c3)c2=O)o1 | 0 | -14 | -3 | 5.0* | 0 | 1
COc1ccc(CNc2nc3nc(C)c(C)c(=O)n3[nH]2)cc1 | 0 | -12 | -11 | 5.5* | 1 | 17
CCOC(=O)c1c(NC(=O)CSc2nnc(-c3ccco3)o2)sc(C)c1C | 0 | 25 | 5 | 5.1* | 0 | -6
CCOc1ccc(-c2cccc(NC(=O)Cc3ccc(F)cc3)c2)nn1 | 0 | 11 | 2 | 2 | · | ·
Cc1csc(CN(C)C(=O)CC2C(=O)NCCN2CCC(C)C)n1 (stereo not given) | 0 | 14 | 11 | 1 | · | ·
Cc1nn(-c2ccc(Cl)cc2)c2sc(C(=O)Nc3ccc(C(N)=O)cc3)cc12 | 0 | 3 | 10 | 6.7* | 1 | 3
COc1cccc(-c2noc(CCC(=O)NC(C)C)n2)c1 | 0 | -5 | -5 | 5.6* | -2 | -14
CC1(C)CC(NC(=S)Nc2ccccc2F)CC(C)(C)N1 | 0 | 10 | -2 | 8.3* | -1 | -6
COc1ccc(CCNCC(=O)N2c3ccccc3C(C)CC2(C)C)cc1 (stereo not given) | 0 | 14 | 4 | 0 | · | ·
COc1ccc(S(=O)(=O)N2CCN(c3ccccc3F)CC2)cc1Cl | 0 | -3 | 2 | 12* | -1 | -2
